Several values for one entry are separate records, joined by “and”; a condition that tells them apart may be missing. Equal values may be shown once. Results filed as inconclusive are left out. Activity calls are given as the source filed them. The call rests on the fitted dose curve.

Test [1] can be described thus: Cytotoxicity counterscreen for inhibitors of SARS-CoV-2 cell entry (AID 1645845). Further: nearly all actives have a fitted effect of over 50% in size. The gist of the method:
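Counterscreen run in the same HEK293-ACE2 line as the pseudotyped-particle entry assay, without particles. Viability after 48 h at 37 C was read as ATP luminescence, scaled between cell-containing and cell-free wells.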

The nature of test [2]: Primary qHTS to identify inhibitors of SARS-CoV-2 cell entry (AID 1645846). Further: nearly all actives have a fitted effect of over 45% in size. The following applies: activity change, negative = inhibition: at 57.1 µM (top of the series) unless noted. The gist of the method:
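Luminescence readout (Bright-Glo luciferase) 48 h after pseudoparticle addition. HEK293-ACE2 cells, 1500/well; compound pre-incubation 1 h; Normalized to spike PP and bald PP.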
Potency means the concentration at half of the fitted maximal effect.

For `Cc1cccc(Nc2ccccc2C(=O)O)c1C`, the Potency result in test [1] and in test [2] was “inactive” throughout.
Turning to `CCCNCC(O)COc1ccccc1C(=O)CCc1ccccc1` (centres undefined), in test [1], the Potency result was “inactive”. In addition, the Potency in test [2] is 20 µM (active) and 35.5 µM (active).
For `CCCCN1C[C@H](O)[C@@H](O)[C@H](O)[C@H]1CO`, in test [1], the Potency result was “inactive”. Besides, in test [2], the activity change, negative = inhibition is -1.04%.
On to `NNCCc1ccccc1`, for which the Potency result in test [1] and in test [2] was “inactive” each time.
For the compound `O=C(O)CCNC(=O)c1ccc(N=Nc2ccc(O)c(C(=O)O)c2)cc1`, the Potency result in test [1] and in test [2] was “inactive” in each case.
For the compound `CC(C)(O)c1ccccc1CC[C@@H](SCC1(CC(=O)O)CC1)c1cccc(/C=C/c2ccc3ccc(Cl)cc3n2)c1`, the Potency result in test [1] and in test [2] was “inactive” each time.
With `CCCN1C[C@H](CSC)C[C@@H]2c3cccc4[nH]cc(c34)C[C@H]21`, the Potency result in test [1] was “inactive”. The activity change, negative = inhibition in test [2] was -12.6%.
With `Cc1ccc(S(=O)(=O)NC(=O)NN2CCCCCC2)cc1`, the Potency result in test [1] was “inactive”. For the same compound, the activity change, negative = inhibition in test [2] was found to be 2.93%.
`O=c1n(CCCN2CCN(c3cccc(Cl)c3)CC2)nc2ccccn12`: the Potency entry in test [1] is “inactive”. Also, the activity change, negative = inhibition in test [2] is -23.8%.
For `CC(=O)OCC(CCn1cnc2cnc(N)nc21)COC(C)=O`, the Potency result in test [1] is “inactive”. In addition, in test [2], the activity change, negative = inhibition was -14.3% and -5.75%.
Take `Cc1cccc(Nc2ccncc2S(=O)(=O)NC(=O)NC(C)C)c1`: the Potency entry in test [1] and in test [2] was “inactive” each time.
Regarding `Cc1ccc(S(=O)(=O)NC(=O)NN2CC3CCCC3C2)cc1` (centres undefined), the Potency result in test [1] and in test [2] was “inactive” each time.
In the case of `CCCCOCCOCCOCc1cc2c(cc1CCC)OCO2`, in test [1], the Potency result is “inactive”. Also, the activity change, negative = inhibition in test [2] is -2.81%.
Regarding `CN(C)[C@@H]1C(=O)C(C(N)=O)=C(O)[C@@]2(O)C(=O)C3=C(O)c4c(O)ccc(Cl)c4[C@@H](O)[C@H]3C[C@@H]12`, the Potency result in test [1] and in test [2] was “inactive” each time.
For `Cc1ccnc2c1NC(=O)c1cccnc1N2C1CC1`, the Potency result in test [1] was “inactive”. Besides, the activity change, negative = inhibition in test [2] is -19.4%.
Regarding `C[C@@H](O)[C@H]1C(=O)N2C(C(=O)O)=C(S[C@@H]3CN[C@H](CNS(N)(=O)=O)C3)[C@H](C)[C@H]12`, the Potency entry in test [1] was “inactive”. For the same compound, the activity change, negative = inhibition in test [2] was -25.7%.
In the same order, the values of `Cc1cnc(C(=O)NCCc2ccc(S(=O)(=O)NC(=O)NC3CCCCC3)cc2)cn1` are “inactive” and 3.67%.
As to `CO/N=C(\C(=O)N[C@@H]1C(=O)N2C(C(=O)O)=C(CSc3nc(=O)c(O)nn3C)CS[C@H]12)c1csc(N)n1`, the Potency entry in test [1] and in test [2] was “inactive” throughout.
Regarding `CCCCNC(=O)NS(=O)(=O)c1ccc(C)cc1`, the Potency result in test [1] and in test [2] was “inactive” each time.
Regarding `COc1ccc(Cl)cc1C(=O)NCCc1ccc(S(=O)(=O)NC(=O)NC2CCCCC2)cc1`, the Potency result in test [1] is “inactive”. In addition, in test [2], the activity change, negative = inhibition is 4.27%.
With `COc1ccccc1OCC(O)COC(N)=O` (centres undefined), the Potency result in test [1] and in test [2] was “inactive” throughout.
Turning to `CCCN(CCC)S(=O)(=O)c1ccc(C(=O)O)cc1`, the Potency result in test [1] was “inactive”. Moreover, in test [2], the activity change, negative = inhibition is -14.9%.
For the compound `Nc1nc(=S)c2[nH]cnc2[nH]1`, the results for the Potency in test [1] and in test [2] were 7.94 µM (active) and 14.1 µM (active), respectively.
In the same order, the values of `O=C1c2cccc3c2[C@H](CCC3)CN1[C@@H]1CN2CCC1CC2` are “inactive” and “inactive”.
For the compound `CN1C(=O)CC(C)(c2ccccc2)C1=O` (centres undefined), the Potency result in test [1] was “inactive”. Also, the activity change, negative = inhibition in test [2] is -13.4%.
Turning to `CCN(C)C(=O)Oc1cccc([C@H](C)N(C)C)c1`, the Potency result in test [1] and in test [2] was “inactive” each time.
As for `COC(=O)CCc1ccc(OCC(O)CNC(C)C)cc1` (centres undefined), the Potency entry in test [1] is “inactive”. Besides, the activity change, negative = inhibition in test [2] is -35%.
On to `CC(C)Oc1ccc2c(=O)c(-c3ccccc3)coc2c1`, for which the Potency result in test [1] and in test [2] was “inactive” in each case.
In the case of `CC(C)C1CCC(C(=O)N[C@H](Cc2ccccc2)C(=O)O)CC1` (some centres undefined), the Potency entry in test [1] was “inactive”. Also, the activity change, negative = inhibition in test [2] is 2.32% and -12.7%.
For `C[C@H]1O[C@H](O[C@H]2[C@H](O)[C@@H](O)[C@@H](O[C@H]3[C@H](O)[C@@H](O)[C@H](O)O[C@@H]3CO)O[C@@H]2CO)[C@H](O)[C@@H](O)[C@@H]1N[C@H]1C=C(CO)[C@@H](O)[C@H](O)[C@H]1O`, the Potency result in test [1] and in test [2] was “inactive” in each case.
`O=C1NC(=O)C(c2ccccc2)(c2ccccc2)N1`: the Potency entry in test [1] and in test [2] was “inactive” in each case.
As to `CC1(CN2CCC(n3c(=O)[nH]c4ccccc43)CC2)OCc2ccccc2-n2cccc21` (centres undefined), the Potency entry in test [1] was “inactive”. In test [2], the activity change, negative = inhibition was -26.7%.
As for `CCOC(=O)[C@H](CCc1ccccc1)N[C@@H](C)C(=O)N1Cc2ccccc2C[C@H]1C(=O)O`, the Potency entry in test [1] was “inactive”. In addition, the activity change, negative = inhibition in test [2] turned out to be 3.61%.
For the compound `CC1(C)S[C@@H]2[C@H](NC(=O)C(C(=O)O)c3ccccc3)C(=O)N2[C@H]1C(=O)O` (some centres undefined), the Potency entry in test [1] and in test [2] was “inactive” in each case.
On to `CC[C@H](C)C(=O)O[C@H]1C[C@@H](C)C=C2C=C[C@H](C)[C@H](CC[C@@H]3C[C@@H](O)CC(=O)O3)[C@H]21`, for which the Potency result in test [1] and in test [2] was “inactive” throughout.
For the compound `Cc1ccc(C(=O)c2cc(O)c(O)c([N+](=O)[O-])c2)cc1`, the Potency result in test [1] was “inactive”. Also, the activity change, negative = inhibition in test [2] was -19.3%.
For the compound `Cc1ccccc1C(=O)Nc1ccc(C(=O)N2CCCC(O)c3cc(Cl)ccc32)c(C)c1` (centres undefined), the Potency entry in test [1] is “inactive”. For the same compound, in test [2], the activity change, negative = inhibition is -8.91%.
As to `COC(=O)Nc1nc2ccc(C(=O)c3ccccc3)cc2[nH]1`, the Potency result in test [1] is “inactive”. Further, in test [2], the activity change, negative = inhibition was -67.2% and -34.4%.
On to `Cc1cn[nH]c1`, for which the Potency result in test [1] was “inactive”. In test [2], the activity change, negative = inhibition amounted to 4.3%.
For the compound `COc1ccc([C@@H]2Sc3ccccc3N(CCN(C)C)C(=O)[C@@H]2OC(C)=O)cc1`, the Potency entry in test [1] was “inactive”. Besides, the activity change, negative = inhibition in test [2] is -17.1% and -9.97%.
With `N[C@@H](C(=O)N[C@@H]1C(=O)N2C(C(=O)O)=C(Cl)CS[C@H]12)c1ccccc1`, the outcome in test [1] and in test [2] was “inactive [at 11.3 µM]” in each case.
On to `NCCC(O)(P(=O)(O)O)P(=O)(O)O`, for which the Potency entry in test [1] and in test [2] was “inactive” in each case.
Take `CCN1CCN(C(=O)N[C@@H](C(=O)N[C@@H]2C(=O)N3C(C(=O)O)=C(CSc4nnnn4C)CS[C@H]23)c2ccc(O)cc2)C(=O)C1=O`: the Potency result in test [1] and in test [2] was “inactive” in each case.
On to `O=C(C1CCCCC1)N1CC(=O)N2CCc3ccccc3C2C1` (centres undefined), for which the Potency entry in test [1] and in test [2] was “inactive” throughout.
As to `O=C(O)C(=O)c1cn(Cc2ccccc2)c2ccc(-c3ccc(OC(F)(F)F)cc3)cc12`, the Potency result in test [1] is “inactive”. In addition, in test [2], the activity change, negative = inhibition is -24.2%.
With `CN(C)/N=N/c1nc[nH]c1C(N)=O`, the Potency result in test [1] and in test [2] was “inactive” throughout.
For `CCn1cc(C(=O)O)c(=O)c2ccc(C)nc21`, the Potency result in test [1] and in test [2] was “inactive” in each case.
